Assay outcomes (PubChem BioAssay)
This is one part of a sample in which hits are shown more often than they occur.
Shiga inhibitor: blocks Shiga toxin action in Vero cells | hit rate 9.2% among 290,000 | inhibition, % at 38.7 µM | Vero cells, Shiga toxin protein synthesis inhibition reporter; in the data active = inhibition mostly above about 28%, no sharp cut-off; inactive = mostly below about 43%; note: 0% is about no effect
Sm TGR inh: inhibitors of Schistosoma mansoni thioredoxin glutathione reductase. hit rate 3% among 360,000. Potency, µM (titrated, usually from 114 µM), for the others: top-dose activity change, negative = inhibition, hits mostly inhibitors. purified TGR, DTNB reduction, TNB absorbance 405 nm; note: potency is the fitted concentration of half-maximal effect; % is set by controls: 0 for no effect and ±100 for the full control effect; nearly all actives have a fitted effect of over 60% in size
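Kinetic colorimetric format: TGR-catalysed, NADPH-driven DTNB reduction monitored via TNB absorbance. Enzyme dispensed at 20 nM; compound exposure 15 min at room temperature before reaction start.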
TbPYK inhibitor: blocks Trypanosoma brucei pyruvate kinase; AID 624173; Potency, µM (highest dose often 76.8 µM), inactives show top-dose activity, negative = inhibition, most hits filed as inhibitors; TbPYK enzyme, Kinase-Glo Plus ATP luminescence, 45 min; hit rate 0.12% among 410,000; note: potency is the fitted concentration of half-maximal effect; % is set by controls: 0 for no effect and ±100 for the full control effect; nearly all actives have a fitted effect of over 50% in size
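Screened from lowest to highest concentration, compounds were pinned into TbPYK/substrate mixtures, and ADP (130 uM final) was added. Plates sat at room temperature for 45 min prior to Kinase-Glo Plus detection by luminescence.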
FBPA Giardia inh: inhibitors of Giardia lamblia fructose-1,6-bisphosphate aldolase | Potency, µM (series often up to 59.6 µM), for inactives: top-dose activity, negative = inhibition, hits mostly inhibitors | purified Giardia FBPA | hit rate 0.71% among 290,000 | A8B2U2; note: potency is the fitted concentration of half-maximal effect; % is set by controls: 0 for no effect and ±100 for the full control effect; nearly all actives have a fitted effect of over 55% in size
Target sequence (A8B2U2 whole entry, looked up): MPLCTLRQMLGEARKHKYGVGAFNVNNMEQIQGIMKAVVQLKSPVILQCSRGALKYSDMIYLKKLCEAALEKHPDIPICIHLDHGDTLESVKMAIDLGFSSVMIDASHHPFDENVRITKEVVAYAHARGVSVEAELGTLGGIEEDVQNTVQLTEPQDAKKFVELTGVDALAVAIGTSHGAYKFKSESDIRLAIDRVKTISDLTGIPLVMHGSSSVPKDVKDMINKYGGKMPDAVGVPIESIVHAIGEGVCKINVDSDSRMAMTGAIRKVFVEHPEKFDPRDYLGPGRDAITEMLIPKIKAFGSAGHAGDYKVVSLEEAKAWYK
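40 nM FBPA preincubated 10 min at RT with compound (up to 57.5 uM final), then substrate plus GAPDH/TPI/NAD/arsenate coupling and diaphorase/resazurin added. Fluorescence read after 20 min at RT, 525/598 nm.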
LmPK inh: blocks Leishmania mexicana pyruvate kinase activity | Q27686 | purified LmPK, Kinase-Glo ATP luminescence, 1 h | Potency, µM (highest dose often 57.5 µM), for the others: top-dose activity change, negative = inhibition, hits mostly inhibitors | hit rate 0.37% among 290,000; note: potency is the fitted concentration of half-maximal effect; % is set by controls: 0 for no effect and ±100 for the full control effect
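0.1 nM LmPK, 0.5 mM PEP, 0.1 mM ADP; 50 mM imidazole pH 7.2, 7 mM MgCl2, 50 mM KCl; 1 h RT. Kinase-Glo luminescence readout, normalized to no-enzyme (full inhibition) and uninhibited wells.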
CHX counter: counter-screen for Shiga toxin inhibitors: cycloheximide protein synthesis inhibition; cell reporter, cycloheximide protein synthesis inhibition counterscreen; max response, %; hit rate 12% among 300,000; in the data active = max response mostly above about 13%, no sharp cut-off; inactive = mostly below about 14%; note: read at 38.3 µM for the half of the compounds with a filed dose; 0% is about no effect
* hit, by the source's call; ? = inconclusive; / = no result shown; + = active, no number; [ ] = remark or other dose. Unless noted, calls come from the whole dose curve; as a rule, active = well fitted curve in the direction sought with a large enough effect; inconclusive = small, poorly fitted or top-dose-only effect, or another doubt; inactive = no such curve, though single readings can be large; an effect the other way counts as inactive or inconclusive.

SMILES | Shiga inhibitor | Sm TGR inh | TbPYK inhibitor | FBPA Giardia inh | LmPK inh | CHX counter
COc1ccc(OC)c(CNC(=O)Cn2nc(C)c3nn(-c4ccc(Cl)cc4)c(C)c3c2=O)c1 | / | 2% | -5% | / | / | /
Cc1cc(NC(=O)COc2cccc(C)c2C)no1 | 60* | 4% | -3% | 2% | 0% | 28*
COc1ccc(/C=C2/SC(=O)N(CC(O)Cn3c4ccccc4c4ccccc43)C2=O)cc1 (stereo not drawn) | -9 | 0% | -8% | -9% | 3% | -1
COc1ccc(-c2cn(Cc3ccc(C)cc3)nn2)cc1 | 79* | 10% | 1% | 2% | -1% | 55*
O=C(Nc1cnc2ccccn2c1=O)c1ccc(Cl)cc1 | 113* | 6% | 3% | 0% | -3% | 33*
CC(C)c1nc2sc3c(SCC(=O)NCc4ccco4)ncnc3c2c2c1CCC2 | -9 | 25µM* | -10% | -17% | 1% | 2
COc1ccc(C(=O)/C=C/c2ccccc2F)c(OC(=O)c2ccc([N+](=O)[O-])cc2)c1 | 60 | 0% | -5% | -1% | 2% | 49*
Cc1ccc2oc(C(=O)N3CCC(N4CCSCC4)CC3)c(C)c2c1 | 1 | -12% | 2% | / | 2% | 3
OCCCc1nc2n(n1)C(c1cccc(Cl)c1)C=C(c1ccccc1)N2 (stereo not drawn) | / | -14% | 1% | / | / | /
Cn1c(CO)cnc1SCc1ccc(F)cc1 | 50* | 0% | 0% | -18% | -9% | 17*
COc1cccc(N2CC(C(=O)Nc3nnc(SCC(=O)NC4CCCC4)s3)CC2=O)c1 (stereo not drawn) | -9 | -17% | 1% | / | -7% | 1
CC(C)CC(NC(=O)/C(=C\c1ccco1)NC(=O)c1ccco1)C(=O)O (stereo not drawn) | -2 | 35µM* | -11% | -12% | 19% | 5
Cc1cccc(NC(=O)c2sc3nc(-c4ccccc4)cn3c2C)c1C | / | -7% | 2% | / | / | /
CSc1nnc(-c2ccc(NC(N)=S)cc2)o1 | 22 | 4% | -17% | -5% | -7% | 14*
Cc1cccc(NC(=O)CCC(=O)OCC(=O)c2ccc(Oc3ccc([N+](=O)[O-])cc3)cc2)c1 | -20 | 40µM* | -8% | -2% | 1% | -5
O=C(Nc1ccccc1)c1ccc(OC(=O)c2ccccc2)cc1 | 13 | -7% | 8% | 7% | -12% | -1
CC1=C(C(=O)OC2CCCCCC2)C(c2ccc(C)o2)C2=C(CCCC2=O)N1 (stereo not drawn) | + | ? | 1% | -4% | 2% | 9
CC(=O)Nc1cccc(NC(=O)c2c(-c3ccccc3)c(-c3ccccc3)nn(C)c2=O)c1 | / | -3% | -2% | / | / | /
CC(=O)Nc1c(C)nn(-c2ccc(C)c(C)c2)c1C | -9 | 4% | -1% | 4% | -3% | 3
O=C(Nc1ccc(C(=O)N2CCOCC2)cc1)c1cc(-c2cccnc2)nc2ccc(Br)cc12 | -20 | 14% | 0% | -6% | 0% | -1
Cc1csc(Nc2ccc(C(=O)O)cc2)n1 | 11* | -6% | 1% | 6% | -22% | 15
Cc1ccc(C(=O)N/C(=C/c2ccco2)C(=O)N2CCC(C)CC2)cc1 | -8 | 50µM* | -6% | -16% | -6% | 3
COc1ccc(C(=O)NCCc2nc3ccccc3[nH]2)cc1 | / | -6% | 3% | / | / | /
O=C(NCc1ccc2c(c1)OCO2)c1cc(-c2ccccc2Cl)on1 | 19 | 6% | 2% | 1% | -1% | 4
O=C(NCc1cccnc1)c1ccc(COc2ccccc2Cl)cc1 | 63 | 10% | 4% | 0% | 1% | 10
SMILES | Shiga inhibitor | Sm TGR inh | TbPYK inhibitor | FBPA Giardia inh | LmPK inh | CHX counter
COc1cccc(C(=O)NC2C(=O)N3C(C(=O)O)=C(COC(C)=O)CSC23)c1 (stereo not drawn) | / | 13µM* | -3% | / | / | /
Nc1cccc(-c2nc3ccccc3s2)c1 | 69* | 0% | -13% | -4% | 14µM* | 31*
Cc1cccc(Oc2nc3ccccn3c(=O)c2/C=C(\C#N)c2nc3ccccc3s2)c1C | / | 0% | -34% | / | / | /
COc1cc(/C=C2\SC(=S)N(NC(=O)c3ccccc3OC)C2=O)ccc1O | 26 | -18% | -10% | -11% | -12% | 17*
O=C(Nc1ccccc1Cl)N1CCN(c2ccccn2)CC1 | 19 | -19% | 10% | 4% | -7% | 10
Cc1[nH]c2ccccc2c1Cc1nnc(SCC(=O)NCc2ccco2)o1 | 12 | 16µM* | -9% | -4% | 2% | -1
COc1ccccc1C(=O)Nc1ccc(CN2CCCCC2)cc1 | 10 | -21% | 2% | 0% | -6% | 11*
N#Cc1c(-n2ncnc2-c2cccc(Cl)c2)sc2c1CCCCC2 | / | -11% | 0% | / | / | /
CS(=O)(=O)Nc1ccc2c(c1)[C@H]1C[C@H](CC(=O)NCc3cccc(F)c3)O[C@@H](CO)[C@H]1O2 | / | / | 8% | / | / | /
O=C(CSc1nc(-c2ccccc2Cl)ns1)NCc1ccco1 | 42 | ? | -3% | 2% | 6% | 2
CC(=O)c1cccc(-n2c(=O)c3c4c(sc3n(CC(=O)c3ccc(Cl)cc3)c2=O)CN(C(C)=O)CC4)c1 | / | 5% | 6% | / | / | /
CCc1nnc(NC(=O)CN2CCN(S(C)(=O)=O)CC2)s1 | -18 | -10% | 0% | ? | 7% | -5
CCC(C)NC(=O)c1ccc(CSCc2cccc(F)c2)o1 (stereo not drawn) | 33 | -6% | 1% | 3% | 1% | 25*
CN(c1nccc(=O)[nH]1)C1CCN(c2nc3ccccc3n2Cc2ccc(F)cc2)CC1 | / | / | 7% | / | / | /
COc1ccc(NC(=O)Nc2ccc(F)cc2F)cc1 | 68* | 6% | 0% | 3% | ? | 38*
CCOc1ccc(NC(=O)COc2ccc3c(c2)OCO3)cc1 | 14 | -5% | 1% | -7% | -3% | 16
CCOC(=O)c1c(C)[nH]c(N=Nc2ccc(C)cc2C)c1C | 183* | -4% | 2% | -21% | 1% | 37*
O=C(Nc1ccc([N+](=O)[O-])cc1Cl)c1cccc([N+](=O)[O-])c1 | / | / | -8% | / | / | /
CC(C)(C)C(=O)Nc1nnc(CCc2ccccc2)s1 | 81* | -6% | -9% | 16% | 0% | 50*
CC(=NCc1ccco1)c1c(C)[nH]n(-c2nc3ccccc3s2)c1=O | 56* | -20% | -5% | 1% | -3% | 48*
COCCn1c(Cc2ccccc2)nnc1SCC(=O)Nc1oc(C)c2c(C)n[nH]c(=O)c12 | / | 50µM* | -5% | / | / | /
COc1ccc(OCCCC(=O)N2CCCc3ccccc32)cc1 | -7 | -7% | -5% | 4% | 1% | 6
CCOC(=O)N1CCc2c(sc3c2c(=O)n(CCc2ccccc2)c(=O)n3Cc2cc(C)ccc2C)C1 | / | -2% | -4% | / | / | /
COc1cc2c(cc1OC)C(COc1ccc(F)cc1)N(C(=O)c1cccc(F)c1)CC2 (stereo not drawn) | / | 11% | -11% | / | / | /
O=C(CCOc1ccccc1)N(Cc1cccnc1)c1nc2c(F)cc(F)cc2s1 | / | 5.6µM* | 4% | / | / | /
